# Data published in PubChem BioAssay (Tox21).
# Results filed as inconclusive are left out. A call without a number means that no potency is given here. The source made the active and inactive calls. The call rests on the fitted dose curve.
# Target: Peroxisome proliferator-activated receptor gamma (Homo sapiens) (UniProt P37231)
# Test: qHTS assay to identify small molecule antagonists of the peroxisome proliferator-activated receptor gamma (PPARg) signaling pathway (AID 743191); further: nearly all actives have a fitted effect of over 30% in size
# Details: HEK293H PPARg-UAS-bla, beta-lactamase ratio, antagonist, 17 h; series mostly up to 62.6 µM
# Text: U.S. Tox21 Program National Center for Advancing Translational Sciences [NCATS] NIH Chemical Genomics Center [NCGC] U.S. Environmental Protection Agency [EPA] National Institutes of Environmental Health Sciences [NIEHS] National Toxicology Program [NTP] U.S. Food and Drug Administration [FDA] Tox21 Assay Overview: The peroxisome proliferator-activated receptors (PPARs) are lipid-activated transcription factors of the nuclear receptor superfamily with three distinct subtypes namely PPAR alpha, PPAR delta (also called PPAR beta) and PPAR gamma (PPARg). All these subtypes heterodimerize with Retinoid X receptor (RXR) and these heterodimers regulate transcription of various genes. PPAR-gamma receptor (glitazone receptor) is involved in the regulation of glucose and lipid metabolism. To identify the compounds that inhibit PPAR-gamma signaling, GeneBLAzer PPAR gamma UAS-bla HEK293H cell line (Invitrogen, Carlsbad, CA, USA) containing a beta-lactamase reporter gene under control of an Upstream Activator Sequence (UAS) was used to screen the Tox21 compound library.
# Tox21 Assay Protocol Summary: PPARg-bla cells were dispensed at 3000 cells/6uL/well in 1536-well black wall/clear bottom plates using a Multidrop Combi (Thermo Fisher Scientific, Waltham, MA) dispenser. After the assay plates were incubated at 37C and 5% CO2 for 5 h, 23 nL of compounds dissolved in DMSO, positive controls or DMSO only was transferred to the assay plate by a Pintool station (Kalypsys, San Diego, CA). The assay plates were incubated at 37C for 17 h. After 1 uL of LiveBLAzerTM B/G FRET substrate was added using a Bioraptr Flying Reagent Dispenser (FRD) workstation (Beckman Coulter, Indianapolis, IN, USA), the plates were incubated at room temperature for 1 h, and fluorescence intensity was measured by an Envision plate reader (PerkinElmer, Shelton, CT).
# Potency means the concentration at half of the fitted maximal effect.
# Chain of Peroxisome proliferator-activated receptor gamma (Homo sapiens) (P37231 whole entry, looked up): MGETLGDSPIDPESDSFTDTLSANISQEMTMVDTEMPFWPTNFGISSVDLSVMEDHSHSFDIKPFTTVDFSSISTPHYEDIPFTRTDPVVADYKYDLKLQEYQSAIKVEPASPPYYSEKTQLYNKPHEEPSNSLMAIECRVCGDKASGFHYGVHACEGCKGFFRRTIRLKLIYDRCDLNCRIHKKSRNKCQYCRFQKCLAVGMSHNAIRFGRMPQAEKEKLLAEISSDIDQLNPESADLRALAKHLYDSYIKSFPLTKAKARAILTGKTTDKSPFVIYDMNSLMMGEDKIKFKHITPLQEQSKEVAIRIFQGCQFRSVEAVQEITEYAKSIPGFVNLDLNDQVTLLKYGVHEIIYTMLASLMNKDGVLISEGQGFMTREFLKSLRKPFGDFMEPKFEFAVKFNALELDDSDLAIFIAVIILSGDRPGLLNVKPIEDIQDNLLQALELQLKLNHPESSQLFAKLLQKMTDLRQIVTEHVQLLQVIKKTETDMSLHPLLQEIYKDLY
row,SMILES,Potency
1,CCOc1nc(F)cc2nc(S(=O)(=O)Nc3c(Cl)cccc3Cl)nn12,inactive
2,COc1cc(Cl)c(OC)cc1Cl,inactive
3,CCO[C@H]1O[C@@H]2OC3(C)CC[C@H]4[C@H](C)CC[C@@H]([C@H]1C)[C@@]24OO3,inactive
4,C/C=C/C=O,inactive
5,CCc1ccc(C(=O)NN(C(=O)c2cc(C)cc(C)c2)C(C)(C)C)cc1,inactive
6,CC(C)(Cl)[N+](=O)[O-],inactive
7,N#Cc1ccc(Cl)cc1,inactive
8,CCC(Br)(CC)C(=O)NC(N)=O,inactive
9,Clc1ccc(C(OCCN2CCCCC2)c2ccccc2)cc1 (stereo not given),inactive
10,CC1(C)CCC(Cc2ccc(Cl)cc2)C1(O)Cn1cncn1 (stereo not given),49 µM (active)
11,NNC(=O)c1cccnc1,inactive
12,CC(=O)NC1CCSC1=O (stereo not given),inactive
13,O=[N+]([O-])C(Br)(CO)CO,inactive
14,CN1C[C@H](CNC(=O)OCc2ccccc2)C[C@@H]2c3cccc4c3c(cn4C)C[C@H]21,inactive
15,COc1c(C(C)(C)C)cc([N+](=O)[O-])c(C)c1[N+](=O)[O-],inactive
16,CCCN(CCC)c1c([N+](=O)[O-])cc(S(C)(=O)=O)cc1[N+](=O)[O-],inactive
17,Clc1cccc(SC2CCNCC2)n1,inactive
18,C=CCC1([C@H](C)CCC)C(=O)NC(=O)NC1=O,inactive
19,Cc1ccccc1CCl,inactive
20,COc1cc(CC(C)N)cc2c1OCO2 (stereo not given),inactive

row,SMILES,Potency
1,C=COC(C)=O,inactive
2,ClCCCCBr,inactive
3,Clc1cc(C(Cl)(Cl)Cl)cnc1Cl,inactive
4,CC(Cl)C(C)Cl (stereo not given),inactive
5,CCCCCCCCCC(=O)O[C@H]1CC[C@H]2[C@@H]3CCC4=CC(=O)CC[C@@H]4[C@H]3CC[C@]12C,inactive
6,COP(=S)(OC)Oc1cc(Cl)c(I)cc1Cl,27.5 µM (active)
7,C=CCCl,inactive
8,Clc1ccc(C2(Cn3cncn3)CC(Br)CO2)c(Cl)c1 (stereo not given),inactive
9,C=C(C#N)CCC#N,inactive
10,CCCCCCCCOC(=O)c1ccc(C(=O)OCCCCCCCC)c(C(=O)OCCCCCCCC)c1,inactive
11,Cn1cc[n+](C)c1 (tested in a mixture with another compound),inactive
12,ClCC(Br)CBr (stereo not given),inactive
13,Clc1cc(Cl)c(Cl)c(Cl)c1,inactive
14,COc1nn(C(=O)NS(=O)(=O)c2ccccc2OC(F)(F)F)c(=O)n1C,inactive
15,CCOC(=O)[C@]1(c2ccccc2)Oc2ccccc2[C@@H]1N,inactive
16,CC(c1ccc(O)cc1)(c1ccc(O)cc1)c1ccc(O)cc1,21.9 µM (active)
17,O=[N+]([O-])c1cc(C(F)(F)F)cc([N+](=O)[O-])c1Cl,inactive
18,O=C=Nc1ccc(Cl)cc1,inactive
19,c1ccc(C2CC2)c(OCC2=NCCN2)c1,inactive
20,CCCCC(CC)COP(=O)(Oc1ccccc1)Oc1ccccc1 (stereo not given),inactive
